Compounds with a hit are over-represented: about 1.8% of the library has one in this group of screens.
PERK inh = block of dimerizer-induced PERK translation repression, primary screen, PERK inhibitor project, CHO PERK-DD cells, SEAP luminescence, HTS. Eukaryotic translation initiation factor 2-alpha kinase 3 (Homo sapiens), Q9NZJ5. CHO PERK-DD fusion, SEAP luminescence translation reporter. inhibition, % at 5.6 µM. 220,000 compounds, 0.17% hits;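 active = inhibition above the mean inhibition of all tested compounds plus 3 SD, set separately per screening campaign, cut at about 2.9% in these data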;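 note: PERK kinase domain activated by AP20187 dimerizer at 100 nM; 0% = DMSO with dimerizer and 100% = rapamycin at 8.4 µM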
PGE2 EP2 inh = human EP2 receptor antagonists, primary screen, TR-FRET cAMP, C6 glioma cells. Prostaglandin E2 receptor EP2 subtype (Homo sapiens), P43116. C6 glioma cells expressing human EP2; cells stimulated with saturating PGE2. inhibition, % at 25 µM. 260,000 compounds, 0.52% hits. AID 1422, 2008;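 active = percent inhibition above 40 after rounding to a whole number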;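 note: rat C6 glioma host cells with rolipram phosphodiesterase inhibitor present; the protocol text gives 20 µM as final concentration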
eIF4E 4G PPI = eIF4E–eIF4G protein interaction inhibitors, primary screen, biochemical, uHTS, TR-FRET, eIF4GI fragment. 220,000 compounds, 0.37% hits. inhibition, % at 21.7 µM. TR-FRET eIF4E-eIF4GI(517-606) binding, 2 h. AID 782, 2007;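 active = inhibition above about 30%, limit read from the data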;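 note: 0% = full FRET control wells and 100% = background wells lacking eIF4GI fragment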
EP2 modulator = EP2 receptor modulators, cAMP readout, primary screen, cell-based, HTRF cAMP, PGE2 stimulation; induction, % at 25 µM; Prostaglandin E2 receptor EP2 subtype (Homo sapiens), P43116; EP2-expressing cells, cAMP HTRF FRET, PGE2 co-stimulation; 260,000 compounds, 0.83% hits;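 active = compounds whose cAMP rise, as percent of the full-agonist control response, exceeds 60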;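 note: rat C6 glioma line stably carrying human EP2 under a CMV promoter; the protocol text gives 20 µM as final concentration; 100% = response of wells given 1 µM PGE2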
EP2 cAMP induct = cAMP induction in EP2, EP4, beta2-AR and parental cells, confirmation, counter-screen for EP2 modulator project, cell-based, five parallel assays, C6 glioma, HEK293; cAMP HTRF induction; plus low (about EC15) PGE2 agonist; calls only at 20 µM (by protocol); shares compounds with EP2 modulator; 1,300 compounds, 47% hits;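 active = cAMP induction above 50% in the main assay while under 30% in all four parallel counter assays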;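 note: rat C6 glioma cells stably expressing human EP2 receptor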
Starred values were filed as active, the others as inactive; i = inactive; / = no result given; + = active, no number.

SMILES | PERK inh | PGE2 EP2 inh | eIF4E 4G PPI | EP2 modulator | EP2 cAMP induct
Cc1cc(O)c(C=O)c2c1C(=O)Oc1c(COC(=O)/C=C/C(=O)O)c(O)c(C(=O)O)c(C)c1O2 | / | 9.5 | / | 62.9* | +
CC1(C)OC(c2ccccc2)=C/C(=C/C=Nc2ccccc2)O1 | 0.4 | 14.0 | 6.3 | 66.5* | i
CC(C)(C)n1nnnc1C(c1cccs1)N(Cc1ccccc1)Cc1ccco1 (centres undefined) | -0.1 | 15.1 | 0.6 | 13.0 | /
CCCc1cc(C(=O)OC)c(NC(=O)c2cc(C)on2)s1 | -0.2 | 6.3 | 3.4 | 58.0 | +
Cn1c(=O)[nH]c(=O)c2c1nc(N1CCN(CCO)CC1)n2Cc1cccc2ccccc12 | / | 11.6 | / | -26.8 | /
CCOC(=O)Nc1sc2c(c1C(=O)OCC)CCC2 | -0.2 | 3.9 | -6.5 | 74.5* | i
Cc1cc(C)c(S(=O)(=O)c2ccccc2)c(OC(=O)c2cc(F)c(F)cc2Cl)n1 | -0.2 | 27.9 | 10.0 | 73.1* | i
O=C(O)/C=C/C(O)c1ccc(Cl)cc1 (centres undefined) | / | 13.2 | / | 79.3* | i
O=C(Nc1cccc(Cl)c1N1CCCCC1)c1ccc2c(c1)OCCO2 | 0.1 | 4.6 | 1.2 | 74.4* | i
CC(C)c1nc(SCc2c(F)cccc2Cl)c2c(=O)n(C)c(=O)n(C)c2n1 | 1.2 | 10.5 | 0.9 | 80.1* | +
Nc1nc(Cl)nc2c1ncn2[C@H]1C[C@H](O)[C@@H](CO)O1 | 0.9 | 16.3 | 0.8 | -5.1 | /
C[C@@H](NC(=O)/C(C#N)=C/c1ccc(O)c(O)c1)c1ccccc1 | / | 17.1 | / | 23.4 | /
O=S1(=O)CCN(Cc2cccc(Cl)c2)CC1 | 0.1 | 8.0 | -5.6 | 86.2* | i
O=C(NCC1CCCO1)C(c1ccncc1)N(Cc1cccs1)C(=O)Cn1nnc(-c2ccc(F)cc2)n1 (centres undefined) | 1.2 | 11.8 | 4.4 | -12.7 | /
CC(C)(CC(=O)O)CC(=O)Nc1ccccc1Oc1ccccc1 | 0.7 | 8.5 | -2.9 | 20.5 | /
CCN(CC)C(=O)N1CCCC(c2ncncc2-c2ccncc2)C1 (centres undefined) | / | / | / | -20.0 | /
CCCCNCC(=O)Nc1sc(C)c(C)c1C(=O)OCC | 0.1 | 3.5 | 5.8 | 53.4 | i
CCOc1ccc(Cc2n[nH]c(=S)n2Cc2ccccc2)cc1 | 0.5 | 2.9 | 3.1 | 65.8* | i
Cc1ccccc1C1(O)CCN(C(=O)COc2ccc3nsnc3c2)CC1 | / | 11.7 | / | -26.2 | /
Cn1c(-c2ccc(Br)cc2)cnc1NC(=O)C1(C)CCCO1 (centres undefined) | / | 6.7 | / | -17.3 | /
Cc1nc(N2CCN(CC(=O)N3CCOCC3)CC2)[nH]c(=O)c1C | / | / | / | -14.5 | /
c1ccc(-c2csc3ncnc(N4CCc5ccccc5C4)c23)cc1 | -0.7 | 6.2 | 1.7 | 71.8* | +
CSc1nc2sc3c(c2c(=O)n1CCc1ccccc1)CC[N+](C)(C)C3 | / | 12.9 | / | 30.4 | /
Cc1cc2c(cc3c(=O)n(CC(=O)NCCc4ccco4)nc(C)n32)s1 | / | / | / | -11.4 | /
CC(Sc1nnc(-c2ccccc2O)o1)C(=O)Nc1ccc(Br)cc1 (centres undefined) | / | 3.9 | / | -63.8 | /
SMILES | PERK inh | PGE2 EP2 inh | eIF4E 4G PPI | EP2 modulator | EP2 cAMP induct
COc1ccc(C(O)CN2CCC3(CC2)CC(O)c2cc(C)ccc2O3)cc1OC (centres undefined) | / | 11.3 | / | -54.2 | /
COC(=O)CSc1nc(-c2ccccc2)nc2ccccc12 | -0.5 | 3.4 | 2.6 | 67.8* | +
CCOC(=O)c1c(C2COc3ccccc3O2)csc1N (centres undefined) | -0.8 | 8.3 | -2.9 | 70.2* | +
Cc1ccc2nc(-c3ccncc3)cc(-c3ccccc3)c2c1 | 0.9 | 2.4 | -9.5 | 91.8* | +
CC(C)(C)n1nnnc1C(c1ccncc1)N(Cc1ccccc1)Cc1ccco1 (centres undefined) | -1.1 | 25.3 | 15.8 | 70.5* | i
CCc1cc2ccc(C)c(C)c2nc1SCC(=O)NC(C)(C)C | / | 16.3 | / | 24.7 | /

Source: PubChem BioAssay (several laboratories)
